High-throughput results from PubChem.
KDM5B inh: inhibitors of human KDM5B histone demethylase. Q9UGL1. Potency, µM (doses to about 57.7 µM), actives largely listed as inhibitors. 2.6% of 220,000 active. KDM5B demethylase, FDH-coupled NADH fluorescence (FDH is formaldehyde dehydrogenase); active means well fitted inhibition curve with a large enough effect; further: 0% is about no effect; nearly all actives have a fitted effect of over 70% in size
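Measured: NADH fluorescence change, 30 min, RT. System: KDM5BΔAP 200 nM final, H3K4me3 peptide, α-KG, Fe(II), ascorbate, NAD⁺ plus FDH, pH 7.5 HEPES. Compounds: titrated, 10 min pre-incubation with enzyme.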
The depositor's hits bear a star; i = inactive. This is one part of a sample in which hits are shown more often than they occur. Potency means the concentration at half of the fitted maximal effect.

SMILES	KDM5B inh
CNC(=O)[C@@H]1CN(C(=O)c2ccc(Cl)s2)C[C@H]1c1nc(COC)no1	i
O=C(Cn1cccc1-c1nc(-c2ccc(F)cc2)no1)NCc1ccc(Cl)cc1	i
CC1(C)NC(=O)N(CCC(=O)N2CCc3c(nc4cc(-c5ccccc5)[nH]n4c3=O)C2)C1=O	28µM*
CN1CCC(NC(=O)c2ccc3c(c2)n(Cc2ccc(F)cc2)c(=O)c2ccnn23)CC1	28µM*
CCc1ccc(-c2cc(C(=O)Nc3nn[nH]n3)c3ccccc3n2)cc1	i
Nc1ncnc2sc3c(c12)CCN(C(=O)c1ccccc1)C3	i
Cc1cccc(NC(=S)N/N=C2/CCCC(C)C2)c1 (configuration not stated)	i
O=C(CCC1CCCC1)NCc1nnc2cc(-c3nc(C4CC4)no3)ccn12	11µM*
Cc1ccc(NC(=O)c2cc3c(s2)CCCCC3)c(C)c1	i
CCCn1c(=O)c2sc(N3CCCC3)nc2n(CC(=O)Nc2ccc3c(c2)OCO3)c1=O	i
NCC(=O)N1Cc2ccccc2CC2(CCCCN2CC2CCCC2)C1 (configuration not stated)	i
COc1ccc(S(=O)(=O)N2CCc3ccccc32)cc1C(=O)N1CCN(C(=O)c2ccco2)CC1	i
C#Cc1cccc(NS(=O)(=O)c2cccs2)c1	i
Cc1ccccc1OCc1nn2c(CN3CCOCC3)nnc2s1	i
COc1ccc(/C=C/c2ccc3c(c2)C(=O)N2C[C@@H](NC(=O)CC(C)(C)CC(=O)O)C[C@H]2C(=O)N3)cc1	22µM*
CCc1cccc(C)c1NC(=O)Cn1nc(C(=O)O)c2ccccc2c1=O	i
O=C(CSc1ccccc1)c1c[nH]c2ccccc12	i
COc1ccccc1-c1cc2c(nc1-c1ccccc1)nc(C(=O)NC1CCN(C)CC1)n2C	28µM*
COC(=O)C1=C(C(=O)OC)SC(=C(Cl)C(=S)Sc2ccccc2)S1	i
COc1ccc(-c2nc3cc(C)ccc3cc2CN2CCCC(CO)C2)cc1OC (configuration not stated)	i
COc1cccc(/C=C/C(=O)c2ccc(C)cc2C)c1OC	i
CCOc1cc(/C=C2\NC(=O)NC2=O)ccc1OCc1ccc(Cl)cc1	i
CCCCn1nc(C(=O)Nc2ccc(OC)c(OC)c2)c2ccccc2c1=O	i
Cn1c(CNC(=O)c2cc[nH]c2C2CCCNC2)nc2ccccc21 (configuration not stated)	32µM*
Cc1ccc(C)c(C(C)NC(=O)c2cc3ccccc3oc2=O)c1 (configuration not stated)	i
SMILES	KDM5B inh
Cc1ccc(-c2cnc(CCC(=O)N(C)CC(=O)Nc3ccccc3Br)o2)cc1C	i
Cc1ccc(-c2n[nH]c(=O)c3ccccc23)cc1S(=O)(=O)N1CCCC1	i
Cc1ccc(C(=O)NCCc2c[nH]c3ccccc23)cc1	i
COc1cccc(-c2cccc(C(=O)N3CCC4(CCCN(C)C4=O)C3)c2)c1 (configuration not stated)	i
CCOC(=O)c1ccc(N2C(=O)c3n[nH]c(C)c3C2c2ccc(C(=O)OC)cc2)cc1 (configuration not stated)	i
COC1CCN(C(=O)c2cccc(S(=O)(=O)N3CCC(C#N)CC3)c2)C1 (configuration not stated)	i
COc1ccc(CN2C[C@H](O)C[C@H]2c2nc(-c3ccncc3)no2)cc1	i
c1cn2c(NC3CCCCC3)c(-c3ccc(N4CCOCC4)cc3)nc2cn1	i
O=C(NCCc1nccc(-c2ccccc2)n1)C1NCCc2[nH]cnc21 (configuration not stated)	i
COc1ccc2cc(CNC(=O)CNC(=O)c3cc(C)cc(C)c3)ccc2c1	i
CC(C)n1cc2cc(C(=O)NCc3ccccn3)sc2c1	25µM*
CN1CCN(CCCNC(=O)CN2CC3CC(C2)[C@H]2CCCC(=O)N2C3)CC1 (some centres not stated)	i
Cc1cc(C)cc(NC(=O)CS(=O)(=O)Cc2nc(-c3ccccc3C)oc2C)c1	i
CN(C)Cc1nc(SCC(=O)Nc2ccc(F)cc2)c2ccccc2n1	i
CC(C)n1cc(-c2cc(C(=O)N3CCC(C)(C)C3)c3ccc(F)cc3n2)cn1	32µM*
CCn1cc(-c2ccc(Cl)cc2)cc1C(=O)NCc1ccncc1	i
COc1ccccc1N1CCN([C@@H]2[C@H](O)[C@H](CO)O[C@@H]2CNS(=O)(=O)c2ccc(Cl)cc2)CC1	i
OCC1CN(Cc2ccccc2)CC12CCN(C1CCC1)CC2 (configuration not stated)	i
Cc1nn(C(=O)CCCC(=O)N2CCC(Cc3nncn3C(C)C)CC2)c2ccccc12	i
O=C(CSc1nc2ccccc2o1)Nc1nc(-c2ccc(Br)cc2)cs1	i
Cc1ccc(NC(=O)c2cc(-c3cccnc3)nc3c(C)cccc23)nc1	i
Cc1ccc(C(=O)COC(=O)c2ccc(N3CCCC3=O)cc2)cc1C	i
Cn1nc(C(=O)N2CCOCC2)cc1C(=O)Nc1ccc(Cl)cc1Cl	i
CCn1c(C(=O)N2CCCC(C(=O)N3CCOCC3)C2)cc2ccccc21 (configuration not stated)	i
COc1cccc(N2CCN(C(=O)c3cn(-c4ccccc4)nc3-c3cccnc3)CC2)c1	i
SMILES	KDM5B inh
Cc1cc(C)c2oc(C(=O)Nc3ncc(Cc4ccccc4)s3)cc(=O)c2c1	i
COc1ccccc1NC(=O)Cn1c(C)ccc(NS(=O)(=O)c2ccccc2)c1=O	i
COc1cccc(F)c1-c1ccc2c(n1)c(=O)ncn2Cc1ccccc1	i
CN1CCOc2c(C(=O)NCCC(N)=O)cc(-c3ccccc3OC(F)(F)F)cc21	40µM*
COc1cc2c(cc1OC)C(C[C@H]1CN(C(=O)c3ccc4c(c3)OCO4)CC[C@H]1CC(=O)O)=NCC2	32µM*
Cc1ccc(Cl)cc1N1CCN(C(=O)c2cccn2-c2nnc(N3CCCCC3)s2)CC1	i
COc1ccc(OC(C)c2nc(-c3ccc(Br)cc3)no2)cc1 (configuration not stated)	i
O=C1CC(C(=O)O)C2(CCCCC2)O1 (configuration not stated)	i
Cc1cccc(Cn2c(SCC(=O)c3ccccc3)nc3c2c(=O)[nH]c(=O)n3C)c1	i
Cc1noc(-c2cccn3c(CNC(=O)c4ccc(F)c(Cl)c4)nnc23)n1	14µM*
COCCNC(=O)[C@@H]1Cc2cn(Cc3ccccn3)c3cccc(c23)[C@H](CC(C)C)N1	i
COc1ccc(Br)cc1C(=O)NCC1(c2ccccc2)CCOCC1	i
CCn1c(=O)c(=O)n(CC)c2cc(N3CCCCC3)c(NC(=O)c3ccc(C)cc3)cc21	i
Cc1cc(Br)ccc1NC(=O)c1ccc2c(Cl)c3c(nc2c1)CCC3	i
CNC(=O)[C@@H]1CN(C(=O)c2ccc(C)[nH]c2=O)C[C@H]1c1nc(COC)no1	25µM*
O=C(NCc1cccc(C(F)(F)F)c1)c1ccc2nccn2c1	35µM*
CCOC(=O)c1cc2c(Cl)cc(Cl)cc2[nH]1	i
COC[C@@H]1CN(c2cnccn2)C[C@H]1C(=O)Nc1ccc(OC)nc1	25µM*
CCNC(=O)N1CCCC1c1noc(COc2ccc(F)cc2)n1 (configuration not stated)	i
O=C1OCCCN1CCNc1ccc(-c2nc(-c3ccccc3F)no2)cn1	28µM*
Cc1ccc2c(Cl)c(C(=O)Nc3ccc(S(=O)(=O)Nc4cc(C)nc(C)n4)cc3)sc2c1	i
